Screening results from PubChem BioAssay.
ALDH1A1 block: qHTS Assay for Inhibitors of Aldehyde Dehydrogenase 1 (ALDH1A1); Purified ALDH1A1, NADH fluorescence, propionaldehyde substrate; Potency, µM (top dose mostly 75.3 µM), hits mostly inhibitors; actives 7.3% (n = 220,000); active means well fitted inhibition curve with a large enough effect, not every such curve was filed as active; inconclusive means small, poorly fitted or top-dose-only effect, or another doubt; inactive means no such curve, though single readings can be large or run the other way
NPSR antagonist: qHTS Assay for Antagonists of the Neuropeptide S Receptor: cAMP Signal Transduction; Potency, µM (doses to about 38.3 µM), hits mostly inhibitors; actives 1% (n = 220,000); Q6W5P4; CHO-NPSR cells, cAMP TR-FRET, antagonist mode; further: nearly all actives have a fitted effect of over 50% in size
HPGD block: qHTS Assay for Inhibitors of HPGD (15-Hydroxyprostaglandin Dehydrogenase); Potency, µM, actives largely listed as inhibitors; purified HPGD, NADH fluorescence kinetic, PGE2 substrate; actives 4.3% (n = 150,000); active means well fitted inhibition curve with a large enough effect, not every such curve was filed as active; inconclusive means small, poorly fitted or top-dose-only effect, or another doubt; inactive means no such curve, though single readings can be large or run the other way
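20 nM HPGD preincubated 15 min at room temperature with compound in 50 mM Tris-HCl pH 8, 0.01% Tween 20. Started with 1 mM NAD+ and 30 uM prostaglandin E2; NADH fluorescence (360/450 nm) read 5 times over 30-s intervals, last minus first.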
IMPase Li cell: qHTS Assay for Identifying the Cell-Membrane Permeable IMPase Inhibitors: Potentiation with Lithium; Potency, µM (titrated, usually from 59.4 µM), usual class: inhibitors; AID 1457, 2008; CHO-M1 cells, IP1 TR-FRET (IP-One), carbachol + lithium; actives 0.35% (n = 210,000);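 further: IP1 builds up when IMPase is blocked and the TR-FRET signal falls; nearly all actives have a fitted effect of over 50% in size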
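CHO cells stably expressing M1 receptor (2000/well, cultured 16–30 h) treated 30 min at 37C with compound plus low lithium. Cytosolic IP1 by TR-FRET (665/620 ratio and 620 channel) after 10 min lysis; AC50 by Hill fit.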
IMPase cell inh: qHTS Assay for Identifying the Cell-Membrane Permeable IMPase Inhibitors | Inositol monophosphatase 1 (Rattus norvegicus), P97697 | CHO-M1 cells, IP1 accumulation, HTRF TR-FRET ratio | inhibition (IP1 accumulation), % at 46.1 µM | 120,000 tested, under 10 active | AID 901, 2007; active means well fitted curve in the direction sought with a large enough effect in the signal ratio, not every such curve was filed as active; inconclusive means small, poorly fitted or top-dose-only effect, or a change in a side signal; inactive means no such curve, though single readings can be large or run the other way; the % refers to the signal ratio;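 further: cells stimulated with carbachol in lithium chloride buffer; higher means more IMPase inhibition seen as more IP1 and lower FRET ratio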
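In this qHTS, compounds (final up to 46 uM) act on CHO-M1 cells that are then activated through the M1 receptor with carbachol, in pH 7.4 buffer containing 50 mM LiCl, for 30 min. IP1 accumulation is quantified by the IP-One immunoassay.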
ALOX12 inhib: qHTS Assay for Inhibitors of 12-hLO (12-human lipoxygenase) | Potency, µM (highest dose often 57.1 µM), actives largely listed as inhibitors | AID 1452, 2008 | purified 12-hLO, xylenol orange hydroperoxide absorbance | actives 0.12% (n = 150,000) | Polyunsaturated fatty acid lipoxygenase ALOX12 (Homo sapiens), P18054; further: nearly all actives have a fitted effect of over 55% in size
Target sequence (P18054 whole entry, looked up): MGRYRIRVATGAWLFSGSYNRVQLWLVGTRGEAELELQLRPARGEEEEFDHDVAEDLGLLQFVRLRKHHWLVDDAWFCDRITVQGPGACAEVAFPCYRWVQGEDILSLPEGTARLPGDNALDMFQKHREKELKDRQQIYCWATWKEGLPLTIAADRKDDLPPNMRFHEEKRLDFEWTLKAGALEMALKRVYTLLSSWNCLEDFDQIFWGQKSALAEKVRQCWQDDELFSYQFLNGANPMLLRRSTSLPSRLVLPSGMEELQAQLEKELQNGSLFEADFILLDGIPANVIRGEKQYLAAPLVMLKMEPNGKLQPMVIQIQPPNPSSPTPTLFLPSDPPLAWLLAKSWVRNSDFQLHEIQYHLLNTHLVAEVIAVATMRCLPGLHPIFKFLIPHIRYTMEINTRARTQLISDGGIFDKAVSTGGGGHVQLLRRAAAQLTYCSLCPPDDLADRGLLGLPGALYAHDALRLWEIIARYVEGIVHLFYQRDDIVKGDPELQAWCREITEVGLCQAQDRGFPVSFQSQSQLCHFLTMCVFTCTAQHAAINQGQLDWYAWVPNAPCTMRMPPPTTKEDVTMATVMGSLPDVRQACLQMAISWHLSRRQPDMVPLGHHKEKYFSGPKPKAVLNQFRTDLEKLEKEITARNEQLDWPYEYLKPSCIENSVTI
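Lipoxygenase turnover measured by absorbance at 573 and 405 nm after Fe-XO development. Human 12hLO 150 nM, arachidonate 40 uM, pH 7.0 Hepes buffer with detergent; 15 min compound preincubation, 30 min reaction.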
A number is an active result; 0 = inactive; ? = inconclusive; - = no result given; ! = a repeat was not active; [ ] = another dose, or the depositor's remark. This is a sample that favours compounds with a hit; in the whole collection about 8.9% have one here. Unless noted, the call rests on the fitted dose curve; in most records, active means well fitted curve in the direction sought with a large enough effect; inconclusive means small, poorly fitted or top-dose-only effect, or another doubt; inactive means no such curve, though single readings can be large; an effect the other way counts as inactive or inconclusive.

SMILES	ALDH1A1 block	NPSR antagonist	HPGD block	IMPase Li cell	IMPase cell inh	ALOX12 inhib
O=C(NN1CCN(Cc2ccccc2)CC1)c1ccc(N2CCOCC2)c([N+](=O)[O-])c1	2.24µM	0	-	0	-	-
COc1ccc(OC)c(-n2c(=S)[nH]c3c(sc(=S)n3-c3ccccc3C)c2=O)c1	0	0	-	0	-	-
COc1ccccc1NC(=S)NNC(=O)c1ccc(O)cc1	0	0	0	0	0	0
Cc1cc(C)nc(/N=C(\N)C2=C(O)CC(C)(C)CC2=O)n1	3.2µM	0	0	0	0	0
COc1ccc(CCNC(=O)Cc2ccc(OCc3ccccc3)c(OC)c2[N+](=O)[O-])cc1OCc1ccccc1	?	0	0	0	0	0
CCOC(=O)c1c(N)sc2c1CCSC2	12.6µM	0	0	0	0	0
CCOC(=O)C1=NN(c2cccc(C)c2)C2(S1)SC(C(C)=O)=C(C)N2c1ccccc1 (configuration not stated)	?	?	0	0	0	0
COCCNC(=O)/C(C#N)=C/c1cccc(NC(=O)c2ccccc2Cl)c1	15.8µM	0	?	0	0	0
Cc1ccc(CN(CC(=O)NC2CCCC2)C(=O)CSc2nnc(COc3ccccc3)o2)cc1	?	0	28µM	0	0	0
O=C(CC1Sc2ncnn2C1=O)Nc1ccc(Br)cc1 (configuration not stated)	7.9µM	0	16µM	0	0	0
COc1ccccc1N1CCN(Cc2nc(N)nc(Nc3ccc(C)cc3)n2)CC1	?	0	0	0	0	0
Cc1cccn2c(=O)c(/C=C(\C#N)C(=O)NC3CCS(=O)(=O)C3)c(N3CCC(C(N)=O)CC3)nc12 (configuration not stated)	0	0	?	0	0	0
O=C(O)c1cccc(-n2nnnc2SCc2ccccn2)c1	0	0	?	0	?	0
COc1ccc(CNC(=O)COC(=O)c2cc(-c3ccc(Cl)s3)nc3ccccc23)cc1	?	10µM	?	10µM	0	0
Cn1nnc(NC(=S)NC(=O)c2ccc(-c3ccc(Br)cc3)o2)n1	7.94µM	0	-	0	-	-
CCOC(=O)C1=C(C)NC(=O)C1CC(=O)Nc1ccccc1 (configuration not stated)	0	0	35.5µM	0	0	0
NC(=O)CSc1nc2cc([N+](=O)[O-])ccc2n1-c1cccc(C(F)(F)F)c1	0	0	0	0	0	0
CC(C)c1nc(=S)c2ccccc2[nH]1	14µM	0	?	0	0	0
COc1ccc(/C=C2\C(=O)N(c3c(Cl)cc(Cl)cc3Cl)N=C2NC(=O)c2cccc([N+](=O)[O-])c2)cc1	?	0	22µM	0	-	0
CCSC1=N/C(=C\c2ccc(OC)cc2)C(=O)N1	9.5µM	0	?	0	-	0
Cc1cc(C)c(-n2nnnc2SC(C)C)c(C)c1	0	0	0	0	-	0
O=C(CC1CS(=O)(=O)CC1CC(=O)Oc1ccccc1F)Oc1ccccc1F (configuration not stated)	7.1µM	0	0	0	-	0
Cn1c(N)c(C(=O)c2ccc(Cl)cc2)c(=O)n(C)c1=O	0	0	-	-	0	0
CC(C)CNC(=O)c1ccccc1-c1ccccc1C(=O)O	0	0	0	0	0	0
CC(C)CCNC(=O)c1ccc(CSCc2cccc(F)c2)o1	?	0	14.1µM	0	0	0
SMILES	ALDH1A1 block	NPSR antagonist	HPGD block	IMPase Li cell	IMPase cell inh	ALOX12 inhib
CC1=CC(C)(C)N(C(=O)CNC2CCCCC2)c2cc(C)ccc21	0	0	-	0	-	-
Cc1ccc(C(=O)Nc2ccc3c(c2)OCO3)o1	0	0	0	0	0	0
COc1ccc(N2C(=O)C(Cl)=C(N3CCCC3)C2=O)cc1	0	0	0	0	0	0
CN(C)Cc1ccccc1-c1nccc(Nc2ccc(F)cc2)n1	0	-	-	0	-	-
CCOC(=O)CSc1cc(C)nc2ccc(OC)cc12	0	0	-	0	-	-
COc1ccc(Cl)cc1N(C)C(=O)CCNC(=O)Cn1cnc2ccccc2c1=O	0	0	0	0	0	0
COc1ccc(Cn2c(S(=O)(=O)CC(N)=O)nc3ccccc32)cc1[N+](=O)[O-]	7.1µM	0	-	0	-	-
O=C(COC(=O)C1(c2ccc(F)cc2)CCCC1)N1CCOCC1	0	0[7.67 µM]	0	0	0	0
S=C(NCC(c1ccco1)N1CCCC1)Nc1ccccc1 (configuration not stated)	0	0	-	?	-	-
COC(=O)C1=C(C)NC(=O)/C1=C\c1cc(C)n(-c2c(C)cccc2C)c1C	18µM	0	0	0	0	0
CCCc1ccc(C(=O)CCC(=O)O)cc1	0	0	0	0	0	0
COc1ccc(C(=O)Nc2ccc(N3CCN(c4ccc(OC)cc4)CC3)c(C#N)c2)cc1	?	3.16µM	?	1.78µM	?	0
CCOC(=O)c1cc(-c2csc(-c3ccc(C(C)(C)C)cc3)n2)on1	0	0	-	-	-	-
Cc1ccc2nc3nc(NCC4CCCO4)c(C(=O)NC4CCCC4)cc3c(=O)n2c1 (configuration not stated)	?	0	?	0	0	0
Cc1ccc(-c2nnc(SCC(=O)N3CCN(c4ccccc4)CC3)o2)cc1	0	0[7.67 µM]	0	11µM	0	0
O=C(C1CCN(S(=O)(=O)N2CCC3(CC2)OCCO3)CC1)N1CCCCC1	0	0	16µM	0	-	0
Cc1cc(C)n(-c2ccc(C(=O)NC(C)C)cc2)n1	0	0	20µM	0	0	0
Oc1c(I)cc(Cl)c2cccnc12	25µM!	0	0	0	0	?
CCOc1cc(N2CCOCC2)c(OCC)cc1NC(=O)CN1CCN(Cc2ccc3c(c2)OCO3)CC1	0	0	-	0	-	-
CCOC(=O)c1[nH]c2ccc(OC)cc2c1NC(=S)N1CCN(c2cccc(Cl)c2)CC1	?	0	0	?	0	0
COc1ccc(N(C)S(=O)(=O)c2cccc(C(=O)NCC3CCCO3)c2)cc1 (configuration not stated)	?	0	0	0	0	0
O=C1C(c2ccnc3ccccc23)=C(O)c2ccccc21	0	0	0	0	0	0
Clc1cccc(Cl)c1-c1noc(-c2ccno2)n1	0	0	-	-	-	-
COc1ccc(-c2nc(-n3c(C)c(C(C)=O)c(C(C)=O)c3C)sc2C)cc1	?	0	0	0	0	0
COc1ccc(C(=O)c2c[nH]c(C(=O)NCc3ccco3)c2)cc1	?	0	?	0	0	0
O=C(c1ccc(-c2cccc(Cl)c2Cl)o1)N1CCOCC1	?	0	-	0	-	-
COc1cc2nc(SCC(=O)NCCc3ccccc3)n(Cc3ccco3)c(=O)c2cc1OC	3.5µM	0	0	0	0	0
CCC(=O)Nc1nnc(SCC(=O)N2c3ccccc3CC2C)s1 (configuration not stated)	0	0	0	0	0	0
OCCSc1ncnc2c1oc1ccccc12	?	0	25µM	0	0	0
